Out of some 11,000 compounds screened, about 310 (2.8%) were called active. Rule as the data show it: active = activity change below about -85%; inactive = the rest. The full list was thinned out, with actives kept by preference.
tested on: intestinal alkaline phosphatase [Mus musculus]; assay: mouse intestinal phosphatase enzyme activation – biochemical, luminescence, single concentration, confirmation (AID 434970); conditions: purified mouse IAP, CDP-Star luminescence, 30 min, at 10 µM; activation factor: measured here: IAP activation factor, stronger effect = higher value; activity change, negative = activation: stronger effect = lower value

Row | Compound | activation factor | activity change, negative = activation
1 | O=C(Cn1nnc(-c2ccc(Cl)cc2)n1)NC1CC2CCC1C2 (configuration not stated) | 1.15 | -15.3% (inactive)
2 | Cc1ccc(S(=O)(=O)N2C[C@@H]3[C@H]4CC[C@H](C4)[C@@H]3[C@@H](C)[C@@H]2c2ccn([Si](C(C)C)(C(C)C)C(C)C)c2)cc1 | 0.986 | 1.35% (inactive)
3 | Cc1cc(Cl)ccc1NC(=S)NCCC(c1ccccc1)c1ccccc1 | 2.05 | -105% (active)
4 | COc1ccccc1CC(=O)N(CCC#N)CCC#N | 0.913 | 8.65% (inactive)
5 | CCOC(=O)N1CCN(C(=O)Cn2c(C)cc3ccccc3c2=O)CC1 | 1.12 | -11.8% (inactive)
6 | C[C@H](CO)N1C[C@H](C)[C@@H](CN(C)S(=O)(=O)c2cccs2)Oc2ccc(NC(=O)Nc3ccccc3)cc2C1=O | 2.52 | -152% (active)
7 | CCOc1ccccc1NC(=O)N1CCC(NC(=O)c2cccc(C)c2)CC1 | 0.98 | 2% (inactive)
8 | O=C(CCCc1ccccc1)Nc1ccnn1C1CCN(Cc2ccc(Cl)cc2)CC1 | 2.18 | -118% (active)
9 | O=C(NCC(=O)N(CC1CCCO1)C1(C(=O)NC2CCCC2)CCCCC1)c1ccccc1 (configuration not stated) | 1.03 | -3.2% (inactive)
10 | CCN(CC)CCNC(=O)Cn1nc(-c2ccccc2)c2ccccc2c1=O | 0.954 | 4.6% (inactive)
11 | S=C(Nc1ccc(Br)cc1)NC1CCCCC1 | 1.71 | -70.7% (inactive)
12 | CC[C@]12c3[nH]c4ccc(Cl)cc4c3CCN1C(=O)[C@@H](CC(=O)NCC13CC4CC(CC(C4)C1)C3)C[C@@H]2C(=O)N1CCN(C(=O)c2ccco2)CC1 | 1.1 | -9.55% (inactive)
13 | C[C@@H]1CN([C@@H](C)CO)C(=O)c2cc(NC(=O)Nc3ccccc3)ccc2O[C@H]1CN(C)C(=O)Nc1cccc2ccccc12 | 1.8 | -79.6% (inactive)
14 | Cn1c(-c2ccc(F)cc2)cnc1NCc1cccc(F)c1 | 0.905 | 9.55% (inactive)
15 | Cc1ccc(NC(=S)NCc2ccccc2)cc1S(=O)(=O)N1CCCCC1 | 2.87 | -187% (active)
16 | Cc1ccc(-c2nn3c(C)nnc3s2)cc1NC(=O)c1ccc(-c2cccc(Cl)c2)o1 | 0.849 | 15.2% (inactive)
17 | CCN(CC)CCCNC(=O)C1c2cc(OC)c(OC)cc2C(=O)N(C)C1c1cccs1 (configuration not stated) | 1.04 | -4.25% (inactive)
18 | COc1ccc(CNC(=S)Nc2cccc(Cl)c2)cc1 | 1.25 | -24.7% (inactive)
19 | Cn1cc(CN2CCC(C(=O)Nc3cccc(-c4cccc(F)c4)c3)CC2)cn1 | 2.29 | -129% (active)
20 | Cc1cc2oc(=O)cc(-c3ccccc3)c2c(C)c1-c1ccc(N(C)C)cc1 | 0.885 | 11.4% (inactive)
21 | O=C(O)C1=C(C(=O)Nc2ccc(F)c(Cl)c2)CCCC1 | 0.98 | 2% (inactive)
22 | CC[C@]12c3[nH]c4cc(CCC(=O)N(C)C)ccc4c3CCN1C(=O)[C@@H](CC(=O)NCC13CC4CC(CC(C4)C1)C3)C[C@@H]2C(=O)N1CCN(C(=O)C2CC2)CC1 | 1.15 | -14.6% (inactive)
23 | CCN(CC)CCNC(=O)C1c2ccccc2C(=O)N(CCOC)C1c1ccc(F)cc1 (configuration not stated) | 0.972 | 2.85% (inactive)
24 | Cc1nn(Cc2ccc(Cl)cc2)c(C)c1NC(=O)c1c(-c2ccccc2)noc1C | 1.03 | -2.7% (inactive)

Row | Compound | activation factor | activity change, negative = activation
25 | CCOC(=O)c1c(N)sc(C(N)=O)c1C | 1.01 | -0.6% (inactive)
26 | CCOC(=O)C1=CN(Cc2cccc(F)c2)S(=O)(=O)N(CC)C1c1ccc(F)c(Cl)c1 (configuration not stated) | 1.1 | -9.9% (inactive)
27 | CC(NC(=O)CCSc1nc(-c2ccco2)cc(C(F)(F)F)n1)c1ccccc1 (configuration not stated) | 0.94 | 6% (inactive)
28 | CC[C@]12c3[nH]c4ccc(OC)cc4c3CCN1C(=O)C(CC(=O)NCCC1=CCCCC1)C[C@@H]2C(=O)N1CCN(C(=O)C2CC2)CC1 (some centres not stated) | 1.01 | -1.4% (inactive)
29 | Cc1cc(C)n(CCCN2CCC(C(=O)Nc3cccc(-c4cccc(F)c4)c3)CC2)n1 | 3.01 | -202% (active)
30 | CCOC(=O)c1sc(NC(=O)Nc2cccc(Cl)c2)cc1C | 1.83 | -82.6% (inactive)
31 | Cc1ccc(CNC(=O)COC(=O)c2c(C)noc2C)cc1 | 0.891 | 10.9% (inactive)
32 | O=C(NCc1csc2ccccc12)Nc1cc(Cl)cc(Cl)c1 | 2.45 | -145% (active)
33 | CSc1ccccc1NC(=O)Nc1cccc(Cl)c1 | 1.48 | -48.5% (inactive)
34 | Cc1nnc(SCCC(C)C)[nH]c1=O | 1.13 | -12.6% (inactive)
35 | C[C@H](CO)N1C[C@H](C)[C@@H](CN(C)C(=O)Nc2ccc3c(c2)OCO3)Oc2ccc(NC(=O)Nc3ccc4c(c3)OCO4)cc2C1=O | 1.75 | -74.9% (inactive)
36 | O=C(c1cc(-c2cccs2)on1)N1CCN(C(c2ccccc2)c2ccccc2)CC1 | 0.971 | 2.95% (inactive)
37 | CCOC(=O)C1CCCN(C(=O)Cc2ccc(OC)c(OC)c2)C1 (configuration not stated) | 1 | -0.35% (inactive)
38 | CCCc1c(NC(=O)Nc2ccc(F)cc2)cnn1-c1ccccc1 | 1.57 | -57.2% (inactive)
39 | COc1ccc(NC(=O)C2CCN(c3nnnn3-c3ccccc3)CC2)cc1 | 0.976 | 2.45% (inactive)
40 | Cc1cc[n+](CCC(=O)O)c2ccccc12 | 0.901 | 9.85% (inactive)
41 | COc1cccc(NC2=NC3(CCCCC3)N=C(N)N2)c1 | 1.5 | -50.5% (inactive)
42 | CCc1ccc(NC(=O)Nc2ccc3c(c2)N(C)C(=O)CS3)cc1 | 2.14 | -114% (active)
43 | CSc1nc(Oc2ccc(=O)n(C)n2)nc(N(C)C)n1 | 1.07 | -6.65% (inactive)
44 | COc1cc(CNc2ncnc3c2[nH]c2ccc(C)cc23)cc(OC)c1 | 2.97 | -197% (active)
45 | COc1ccc(OC)c(NC(=O)C2C3CCC(C3=C(C)C)C2C(=O)O)c1 (configuration not stated) | 0.891 | 10.9% (inactive)
46 | Cc1cccc(NC(=S)NCCN(C2CCCCC2)C2CCCC2)c1 | 1.23 | -23.1% (inactive)
47 | Fc1ccccc1CNC(=S)Nc1ccc(Cl)cc1 | 1.38 | -38.1% (inactive)
48 | O=C(CSc1nnc(-c2ccco2)n1Cc1ccco1)NCc1ccccc1 | 1.11 | -11.1% (inactive)

Row | Compound | activation factor | activity change, negative = activation
49 | CCCCOc1ccc(NC2=NC3(CCCCC3)N=C(N)N2)cc1 | 5.53 | -453% (active)
50 | CCOC(=O)c1ccc(N2CCN(c3ccccc3F)CC2)c(NC(=O)Nc2ccccc2)c1 | 3.14 | -214% (active)
51 | [N-]=[N+]=CC(=O)CCCN1C(=O)c2ccccc2C1=O | 1.09 | -9.05% (inactive)
52 | CC[C@H](C)[C@@H](C(=O)NCCCCCCCCCCC(=O)N1CCN(C(=O)OC(C)(C)C)CC1)n1cc(CCCCCNC(=O)OC(C)(C)C)nn1 | 1.52 | -51.8% (inactive)
53 | COc1cc2c(cc1NC(=O)Nc1ccc(C)cc1)oc1ccccc12 | 1.18 | -18.4% (inactive)
54 | N#Cc1c(-c2ccc(Cl)cc2)ccn2nc(CCC(=O)O)nc12 | 1.15 | -15.3% (inactive)
55 | CCOc1ccc(-c2cc(CCCC(=O)NCCc3ccccc3)no2)cc1 | 1.07 | -6.9% (inactive)
56 | O=C1[C@@H](Oc2ccccc2)[C@@H](c2ccccc2)N1c1ccccc1 | 0.938 | 6.25% (inactive)
57 | Cc1ccc(NC(=S)NCCSc2ccc(Cl)cc2)cc1 | 1.45 | -45.4% (inactive)
58 | CC(C)C(NC(=S)NCc1ccccc1)C(=O)O (configuration not stated) | 0.93 | 7% (inactive)
59 | COC(=O)c1sc2ncn(-n3c(C)ccc3C)c(=O)c2c1C | 1.03 | -3.25% (inactive)
60 | CCCCN1CCc2c([nH]c3c(C)cccc23)C1=O | 1.06 | -6.35% (inactive)
61 | CC(C)N(C(=O)[C@H]1C[C@H](CC(=O)NCCc2ccccn2)C(=O)N2CCc3c([nH]c4cc(-c5ccco5)ccc34)[C@]12C)C(C)C | 1.14 | -14.4% (inactive)
62 | COC(=O)c1sccc1NC(=O)C12CC3CC(CC(C3)C1)C2 | 1.03 | -2.7% (inactive)
63 | CCOC(=O)c1c(N)sc(C(O)(C(F)(F)F)C(F)(F)F)c1-c1ccccc1 | 1.07 | -6.55% (inactive)
64 | CCC(=O)N1c2ccccc2NC2=C(C(=O)CCC2)C1c1ccc(N(C)C)cc1 (configuration not stated) | 1.18 | -18.3% (inactive)
65 | COC(=O)[C@@]1(C)[C@H]2C(=O)N(C)C(=O)[C@H]2[C@H]2CN=C(SCc3ccc(Cl)cc3)N21 | 1.1 | -9.6% (inactive)
66 | CCOc1ccc(NC(=O)CN(C)CC(=O)NC2CCCc3ccccc32)cc1OCC (configuration not stated) | 1.1 | -9.8% (inactive)
67 | Cc1ccccc1NC(=S)NCCC(c1ccccc1)c1ccccc1 | 1.96 | -96% (active)
68 | O=C1CC(N2CCN(c3ccccc3F)CC2)C(=O)N1c1ccc2c(c1)OCCO2 (configuration not stated) | 0.964 | 3.6% (inactive)
69 | CCn1nc(C)c(CN2CCC(C(=O)Nc3cccc(-c4cccc(F)c4)c3)CC2)c1C | 3.08 | -208% (active)
70 | Cn1ncc(Cl)c1C(=O)Nc1cccc(Cl)c1 | 1.01 | -1.1% (inactive)
71 | COc1cc(NC(=O)NC2Cc3ccccc3C2)cc(OC)c1 | 2.69 | -169% (active)
